Assay results reported in the supplement of paper PMC10681739.

What was measured:
ETS1 [1] = molecular target: T1, ETS1 (UniProt P14921); assay: ETS1 binding intensity (PBM fluorescence), ETS1 alone (arbitrary fluorescence units); higher = stronger binding; conditions: ETS1 concentration 1 nM; RUNX1 concentration 0 nM
T1 sequence: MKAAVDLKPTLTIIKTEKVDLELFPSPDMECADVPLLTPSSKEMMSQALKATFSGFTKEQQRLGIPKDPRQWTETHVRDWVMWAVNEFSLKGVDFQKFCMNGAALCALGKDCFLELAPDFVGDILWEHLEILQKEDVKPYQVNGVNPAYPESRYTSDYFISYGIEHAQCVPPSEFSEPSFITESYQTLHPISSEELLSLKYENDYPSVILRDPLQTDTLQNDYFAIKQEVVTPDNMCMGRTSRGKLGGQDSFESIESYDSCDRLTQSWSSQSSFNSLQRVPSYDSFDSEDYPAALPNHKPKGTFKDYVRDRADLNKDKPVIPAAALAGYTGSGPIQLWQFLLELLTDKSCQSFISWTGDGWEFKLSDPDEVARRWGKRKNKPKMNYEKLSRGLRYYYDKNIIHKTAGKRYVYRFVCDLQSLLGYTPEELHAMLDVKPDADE

RUNX1 [2] = molecular target: RUNX1 (UniProt Q01196); assay: RUNX1 binding intensity (PBM fluorescence), RUNX1 alone (arbitrary fluorescence units); higher = stronger binding; conditions: RUNX1 concentration 2 nM; ETS1 concentration 0 nM
Experimental: (§1)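 Cooperative gcPBM on 36-bp genomic probes with neighbouring ETS1 and RUNX1 sites. Recombinant human RUNX1 (2 nM) was incubated alone or with ETS1 (25 nM) and detected with anti-RUNX1 antibody plus Alexa488 secondary. Values are medians over 4 replicate spots; the RUNX1+ETS1 data were normalised to the RUNX1-only data. The probes sit in constant array flanks that are not printed.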

ETS1 [3] = molecular target: T1, ETS1; assay: ETS1 binding intensity (PBM fluorescence) in presence of RUNX1, normalised to ETS1-only experiment (arbitrary fluorescence units); higher = stronger binding; conditions: ETS1 concentration 1 nM; RUNX1 concentration 25 nM
RUNX1 [4] = molecular target: RUNX1 (UniProt Q01196); assay: RUNX1 binding intensity (PBM fluorescence) in presence of ETS1, normalised to RUNX1-only experiment (arbitrary fluorescence units); higher = stronger binding; conditions: RUNX1 concentration 2 nM; ETS1 concentration 25 nM
Experimental: as §1
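Throughout, for RUNX1 binding intensity (PBM fluorescence) in presence of ETS1, normalised to RUNX1-only experiment: Full-length recombinant human ETS1 or RUNX1 bound to double-stranded 36-bp genomic probes on microarrays, detected by protein-specific primary antibody and Alexa488 secondary, spot fluorescence as median of four replicate spots.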
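Throughout, for RUNX1 binding intensity (PBM fluorescence), RUNX1 alone: Full-length recombinant human RUNX1 bound to double-stranded 36-bp genomic probes on a high-density microarray, scored as Alexa488 fluorescence per spot via anti-RUNX1 antibody, median of four replicate spots.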

Chain of RUNX1 (Q01196 whole entry): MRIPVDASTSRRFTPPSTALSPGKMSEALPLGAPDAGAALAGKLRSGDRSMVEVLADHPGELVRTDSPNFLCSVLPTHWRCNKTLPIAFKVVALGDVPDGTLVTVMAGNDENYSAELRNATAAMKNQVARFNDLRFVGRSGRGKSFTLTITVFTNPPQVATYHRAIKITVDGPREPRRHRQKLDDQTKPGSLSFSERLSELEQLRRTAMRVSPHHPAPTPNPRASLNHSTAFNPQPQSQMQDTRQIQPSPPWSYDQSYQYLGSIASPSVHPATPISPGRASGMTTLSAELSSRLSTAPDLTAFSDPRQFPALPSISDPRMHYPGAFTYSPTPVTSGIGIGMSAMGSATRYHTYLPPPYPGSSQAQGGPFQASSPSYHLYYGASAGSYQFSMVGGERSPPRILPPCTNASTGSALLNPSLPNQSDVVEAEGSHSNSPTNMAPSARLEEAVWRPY

Sequence | ETS1 binding intensity (ETS1 [1]) | RUNX1 binding intensity (RUNX1 [2]) | ETS1 binding intensity (ETS1 [3]) | RUNX1 binding intensity (RUNX1 [4])
AAGGCGGAGGAAGGGAAAATTGTGGTTGGGCAGAGG | 511 | 835 | 742 | 887
ACGCGCTCCCTCACTTCCTGCGGCTTTTGGTCCCTC | 1310 | 1880 | 1500 | 2800
CGCCTACTCTACTTCCGCGGTCGGCCGGGTAAGGAC | 603 | 2130 | 754 | 2900
GCCCTGACCCACATCCTGCCGCAGCCTGCTTGTCCT | 979 | 1520 | 1350 | 7030
ACTACAACTTCCGACTTGCATCACTGCGGTGGCGCT | 425 | 942 | 573 | 1830
ACTCCCTAGAGCAGGAAGCCTGTGGTTTGTAATTGG | 1140 | 1040 | 7950 | 1480
CAGTGACAGGAAGTGGTTCAGCGGTTGTTTAGGGCT | 7680 | 892 | 9430 | 3830
TTCACAACACAGGATGTGCGGTATTATACGGCAAAG | 5120 | 898 | 11200 | 2390
ACTGAACAAACCGGATGTGGTTCCCACCTGCAATCT | 25000 | 850 | 29500 | 11400
GTCACCATTTCCGGGCCTCCGCGGTGTCCCCACCCC | 2560 | 1040 | 2870 | 2900
CTTCACTATGCATCCTGTACTGCAACCACACCAAAC | 587 | 1350 | 793 | 1910
TTGGCTTTGTGTTTCCGCGGTGTTGGTAGAGTCTCG | 418 | 875 | 482 | 980
TCCCTCCTTCCGCTCTGGTTTTGTGGTTGCTTGCTG | 902 | 1490 | 1620 | 3330
GTTTACAGGGGACAGGAAATGTGGGTGAACTCAGCC | 6160 | 745 | 4710 | 975
ATCTTCCGTAGCAGTCAGGTGTTTTGTGGTTTGCAG | 460 | 1490 | 1300 | 2670
TGTTCAGGAACAGGAAATGAAACCCCGCAGCTTTGA | 8520 | 748 | 11300 | 1150
CCGCTTCCTTAGAGGTTAAGTGGTGGTGGTTCAGTT | 473 | 856 | 391 | 1230
CTCGCGATTCCTCTTCCGCTGCGGTCTCCTTAACAC | 634 | 1290 | 841 | 2170
CCAGAGGGCGGAAGTGGGAGCTGCGACCGCGCTCCC | 3670 | 690 | 6280 | 1880
ACAGGAAATGACTTAGGGAAAGTCCCAACCGCAATC | 2800 | 1230 | 15700 | 1530
TCTGGGACAGGAAAGACTTGTGGTTACTGCTGTTGA | 808 | 1390 | 4470 | 3160

Sequence | ETS1 binding intensity (ETS1 [1]) | RUNX1 binding intensity (RUNX1 [2]) | ETS1 binding intensity (ETS1 [3]) | RUNX1 binding intensity (RUNX1 [4])
TGCTCAGAAGGGCATCCGGTTGCGGAGAAGGTACAC | 2130 | 653 | 2000 | 1370
TCCCCCACTTCCTGGCAGCAGCAGTGTGGTGAGGAG | 845 | 879 | 996 | 2160
AGTGGATAGCACTTCCTTCTCTTACCACAGTTCCTT | 365 | 1020 | 558 | 1610
CTAAACCGGAAGCCGCCCCTCTGACCGCTCTAAAAC | 5350 | 1070 | 5990 | 2010
GCTGGGGCAGGAAGCTTCTAGGCCACAGACAGGACG | 1190 | 711 | 1360 | 865
ACCAGCAACGGAAATCAGATCTCTTGTGGTTATTAT | 1480 | 994 | 7160 | 1680
GCCGTCACTTCCGTCATTCAAACCGCCCGCCAATGG | 823 | 1050 | 1160 | 2520
AGATTTTGTCTTCCTGTTGTGGCAACATCTGTAGAA | 521 | 1210 | 406 | 1520
AGGCAAACTACAGGAAGATCCTGCCCGCAACTTGGT | 454 | 785 | 2160 | 931
AGTCAGCAGAGAGGAAGTGGTTAGTCCTGCCTTGAA | 2240 | 742 | 4900 | 1870
GATTTGTCACAGGAAGTACCCACAGGCCAAGAAGTG | 5230 | 817 | 5790 | 1260
TACCTACAGGAAATGAGACACACCGCAGGCCGATCC | 2130 | 868 | 7670 | 1770
TCCGGAAGTGGCACTGATGGGCGCCTGCGGCGGGGG | 2720 | 758 | 5500 | 1030
GGACCGGAAGTTAAGGCGTTCGCGGCGTGTGGTAAG | 8560 | 626 | 11800 | 1560
AGCTTGCTTCCTGTCCCCAAAACCCACAGCACACGG | 688 | 893 | 1120 | 2590
GATCTGTGCTCAGGATGTGGTGAGAGAATAAGGAAG | 1210 | 753 | 2870 | 1050
TCCCGGGGAGGAAGTGGCGAGAATGCGGGGGTGGGC | 1340 | 906 | 1440 | 1120
TGGAGAGCACAGGAAGTGGCCCACAGCCCAGGCCAA | 5790 | 766 | 6890 | 1280
GTGCCGGCGGCCGGATGTGGGCGGGGCCACGGGGAG | 8590 | 753 | 16200 | 4170
AGCGCCACACTTCCGCTTTGCGGCAGTGTGCGCCCC | 3490 | 730 | 3280 | 1890
